Screens from PubChem BioAssay.
ClpP mod = qHTS Assay for Activators of ClpP | ATP-dependent Clp protease proteolytic subunit (Bacillus subtilis (strain 168)), P80244 | purified B. subtilis ClpP, FRET peptide cleavage, 20 min | Potency, µM (series often up to 57.5 µM), for inactives: at the top dose activity change, negative = active | 340,000 tested, 1.9% active | AID 651965, 2013; active = well fitted falling curve with a large enough effect; inconclusive = small, poorly fitted or top-dose-only effect; inactive = no such curve, though single readings can be large or run the other way; note: the source files actives as falling curves though it sought activators and does not explain the sign; nearly all actives have a fitted effect of over 65% in size
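Purified B. subtilis ClpP, 10 microg/mL final in Tris/HCl pH8 with KCl, BSA, glycerol and Tween-20, cleaved an Abz/nitrotyrosine-quenched decapeptide. Fluorescence (ex 320, em 430) was read at 0 and 20 min at room temperature. Delta was normalized to 5.8 microM ADEP and DMSO/no-enzyme controls.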
Integrin act MD = activates integrin-mediated alleviation for muscular dystrophy | alpha7betagal myoblasts, beta-gal FDG fluorescence, 48 h | Potency, µM (highest dose often 38.3 µM), inactives show at the highest dose activation, most hits filed as activators | 350,000 tested, 0.064% active | AID 624291;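 note: 100% = response of the positive control SU9516; nearly all actives have a fitted effect of over 60% in size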
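Alpha7betagal+/- myoblasts (passage 13) were plated 16-24 hr, then exposed to compounds (1:260 dilution of DMSO stock) for 48 hours at 37C. After MPER lysis, β-galactosidase reporter activity was read as FDG fluorescence (ex 480/em 540) after 30 minutes.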
Eya2 phos inh = blocks the phosphatase activity of human Eya2. recombinant Eya2, OMFP fluorescence dephosphorylation (OMFP is methylfluorescein phosphate). Potency, µM (doses to about 76.9 µM), inactives show top-dose activity, negative = inhibition, actives largely listed as inhibitors. O00167. AID 488837. 330,000 tested, 0.006% active; note: % is set by controls: 0 for no effect and ±100 for the full control effect
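Eya2 protein (added as 0.2 uM solution) was preincubated with compound for 10 min at ambient temperature in 50 mM HEPES pH 7.5, 50 mM NaCl, 5 uM MgCl2, 0.05% BSA, 1 mM DTT. OMFP (added at 50 uM) then reacted 10 min; fluorescence read at 485/525 nm.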
p53 reactivator = mutant p53 re-activation in reporter cells; H1299 p53-A138V BP100-luciferase reporter, luminescence, 24 h; 320,000 tested, 0.063% active; Potency, µM (titrated, usually from 92.2 µM), for the others: at the top dose activity change, positive = activation, actives largely listed as activators; note: % of control where 0% means no effect; nearly all actives have a fitted effect of over 45% in size
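H1299 (p53-null), stable ts p53-A138V + BP100-Luc; 1000 cells/well, Opti-MEM/10% FBS; cpd 4 pt, 1:5; 24 h, 37 deg C, 5% CO2; detection reagent 10 min RT; luminescence.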
USP2a block = blocks human ubiquitin-specific protease USP2a; Potency, µM (doses to about 38.3 µM), inactives show at the highest dose activity change, negative = inhibition, usual class: inhibitors; AID 463254; 330,000 tested, 0.01% active; O75604; USP2 core, Ub-CHOP2 coupled fluorogenic reporter, 485/531;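 note: plate controls were DMSO wells for no effect and full inhibition by NEM control for full effect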
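Deubiquitinase activity read as fluorescence (485/531 nm) after Ub-CHOP2 cleavage activates the enterokinase reporter on its substrate; USP2 core 10nM, Ub-CHOP2 and substrate 25nM each, 30min compound preincubation then 60min RT; data normalized to NEM, curves fitted.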
Mm-Cpn inhibitor = M. maripaludis TRiC chaperonin inhibition; purified Mm-Cpn ATPase, ADP Transcreener TR-FRET; Potency, µM (titrated, usually from 76.9 µM), inactives show at the top dose activity, negative = inhibition, most hits filed as inhibitors; 330,000 tested, 0.031% active; note: % is set by controls: 0 for no effect and ±100 for the full control effect; nearly all actives have a fitted effect of over 80% in size
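Eu-cryptate anti-ADP/ADP-d2 competition gives a ratio inversely related to ADP. Enzyme at 25 nM was pre-exposed to compound for 10 min, then given 10 uM ATP for 30 min, 37°C throughout.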
* hit, by the source's call; u = inconclusive; x = no result given; ! = a repeat was not active; [ ] = remark or other dose. The entries come from a sample that favours hits as a whole. Unless noted, calls come from the whole dose curve; as a rule, active = well fitted curve in the direction sought with a large enough effect; inconclusive = small, poorly fitted or top-dose-only effect, or another doubt; inactive = no such curve, though single readings can be large; an effect the other way counts as inactive or inconclusive. Potency is the fitted concentration of half-maximal effect.

SMILES	ClpP mod	Integrin act MD	Eya2 phos inh	p53 reactivator	USP2a block	Mm-Cpn inhibitor
CCCOc1ncnc2c1[nH]c1ccccc12	14µM*	-41%	11%	u	2%	1%
CCCCOC(=O)CCc1nc2ccccc2[nH]c1=O	u	-1%	5%	-2%	3%	-1%
CCN(CC)C(=O)c1ccc2nc(-c3ccccc3)c(-c3ccccc3)nc2c1	25µM*	35%	-10%	-5%	-4%	-3%
COc1ccc(/C=C(/NC(=O)c2ccco2)C(=O)N2CCCCC2)cc1	14µM*	-21%	6%	x	0%	0%
O=C(COC(=O)c1ccccc1NCCO)NCC1CCCCC1	4%	-2%	-17%	10%	0%	3%
N#Cc1ccc(-c2ccc(OCC(=O)Nc3cccnc3)cc2)cc1	16µM*	-37%	-5%	2%	2%	-2%
COc1ccccc1-c1noc(CCCC(=O)Nc2cc(C)ccc2C)n1	1%	x	x	x	x	x
COC1(OC)C(/C=C/c2ccc(C)cc2)C(C#N)(C#N)C1(OC)OC (centres undefined)	32µM*	-47%	x	x	x	x
N#Cc1nc(-c2ccc(OCc3ccc(Cl)cc3)cc2)oc1NCc1cccnc1	28µM*	-33%	5%	22%	0%	-1%
COC(=O)C1N2C(=O)N(C)[C@H](C(=O)OC)[C@H]2SC1(C)C (some centres undefined)	2%	x	x	x	x	x
Cc1cccc(-n2ncc(C(=O)NCc3ccco3)c2C2CCN(C(=O)OC(C)(C)C)CC2)c1	-2%	x	x	x	x	x
CCNc1nc(C)cc(COC)c1C#N	67%	4%	1%	-1%	6%	0%
O=C(NCc1ccccc1)Nc1cccn(Cc2ccccc2)c1=O	25µM*	-10%	1%	u	3%	-2%
CCN(CC)CCCNC(=O)CCc1c(C)n(CC)c2cc(-c3ccccc3OC)nn2c1=O	4%	1%	2%	2%	2%	-1%
Cc1ccc(CNc2ccc3c(c2)ncn3C)cc1	25µM*	-24%	-5%	20%	1%	-2%
CCOc1ccc(/C=N/NC(=O)c2ccccc2NC(=O)c2ccc(OC)cc2)cc1	28µM*	u	5%	u	3%	-30%
O=C(Nc1ccccc1N1CCCCC1)c1ncoc1-c1ccc(F)cc1	28µM*	10%	5%	-2%	-2%	-2%
c1ccc(COc2ccc(OCCCN3CCCCC3)cc2)cc1	-4%	-53%	-10%	u	2%	0%
COc1ccccc1-c1nnc2sc(-c3ccc(N(C)C)cc3)nn12	25µM*	-40%	-6%	16%	-2%	0%
COc1ccc(C(=O)Nc2ccccc2C(=O)Nc2ccccn2)cc1	x	-7%	-1%	x	-1%	-1%
COc1cc(C=NNC(=O)c2ccccc2-n2cccc2)ccc1O	20µM*	-5%	9%	-5%	4%	-1%
NC(N)=Nc1ccc(/C=C2\C=Cc3ccccc32)cc1	-2%	x	x	x	x	x
C=CCn1c(SCC(=O)N2CCc3ccccc3C2)nc2sc(CC)cc2c1=O	20µM*	18%	-3%	-7%	2%	-3%
C=C1NN(C(C)C(=O)O)C(=O)N1c1ccc(OCc2ccccc2)cc1 (centres undefined)	-1%	x	x	x	x	x
COc1cc(Cl)c(C)cc1NC(=O)c1cn(C2CCCC2)c(=O)c2c1c1ccccc1n2C	-7%	x	x	x	x	x
SMILES	ClpP mod	Integrin act MD	Eya2 phos inh	p53 reactivator	USP2a block	Mm-Cpn inhibitor
Cc1cccc(CCn2c(=O)c3ccccc3n(Cc3cccc(F)c3)c2=O)c1	-9%	x	x	x	x	x
CC1(C)CC(=O)C2=C(C1)NC(Nc1nc3ccccc3o1)=NC2c1ccccc1 (centres undefined)	4%	x	x	x	x	x
CCOC(=O)c1c(-c2ccc(Cl)cc2)cn2ccccc12	32µM*	-13%	15%	-2%	1%	0%
O=C(c1ccccc1F)N(Cc1cccnc1)Cc1cc2cc3c(cc2[nH]c1=O)OCCO3	x	15%	-13%	4%	0%	-1%
COc1ccccc1-n1c(=O)n(C)c2c(C(N)=O)nc(-c3cccc(OC)c3OC)nc21	0%	x	x	x	x	x
CCOc1ccc(-n2nc(CO)c(C(=O)NCc3ccccn3)n2)cc1	11µM*	x	x	x	x	x
CNc1nc2c(C)cccn2c(=O)c1C=NCc1ccccc1	28%	u	13%	-3%	3%	0%
COc1ccc(C2C3=C(CCCC3=O)Nc3c(-c4ccccc4)c(C)nn32)cc1 (centres undefined)	u	2%	1%	-10%	4%	-2%
CCOc1c(OC)ccc2c3c(c(=O)oc12)CCCC3	u	18%[7.66 µM]	-35%	4%	4%	u
COC(C(=O)C(O)C(C)O)C1Cc2cc3cc(OC4CC(OC5CC(O)C(O)C(C)O5)C(O)C(C)O4)c(C)c(O)c3c(O)c2C(=O)C1OC1CC(OC2CC(OC3CC(C)(O)C(O)C(C)O3)C(O)C(C)O2)C(O)C(C)O1 (centres undefined)	-1%	x	x	x	x	x
O=C(CCc1c[nH]c2ccccc12)Nc1ccc(S(=O)(=O)Nc2ncccn2)cc1	32µM*	-66%	-10%	2%	2%	2%
CCCCCn1c(=O)[nH]c2cc(C(=O)NCCCN(CC)CC)ccc2c1=O	28µM*	-57%	9%	-1%	0%	1%
Cc1ccn2cc(-c3cnoc3C)nc2c1	14µM*	1%	-25%	u	-1%	-1%
CCCC(c1nnnn1CCc1ccccc1)N1CCN(C2CCCC2)CC1 (centres undefined)	0.79µM*	-11%	17%	8%	5%	-2%
Nc1ncnc2c1C1(CCCCC1)Cc1ccccc1-2	16µM*	15%	-8%	0%	0%	1%
Cc1ccc(Cn2c(=O)c3cccnc3n(CC(=O)Nc3cccc(C(F)(F)F)c3)c2=O)cc1	32µM*!	23%	-6%	-10%	-6%	-14%
Cc1cccc(/C=N/n2c(-c3cc(-c4ccccc4)n[nH]3)n[nH]c2=S)c1	25µM*	26%	1%	1%	4%	-2%
O=C(NCc1cccc(F)c1)c1ccccc1NC(=O)c1nsc2ccccc12	28µM*	x	x	x	x	x
CC(=O)Nc1ccc(N(C(=O)c2cnccn2)C(C(=O)NC2CCCCC2)c2ccc(O)cc2)cc1 (centres undefined)	0%	30%	20%	19%	-1%	-1%
COc1ccc(S(=O)(=O)Nc2cccc(S(=O)(=O)N3CCCCCC3)c2)cc1	2%	-21%	-4%	0%	-1%	0%
Cc1ccc(-c2onc(C)c2C)cc1S(=O)(=O)NCc1cccs1	-1%	x	x	x	x	x
C1=Cc2ccccc2/C1=C\c1ccc2c(c1)OCO2	0%	x	x	x	x	x
FC(F)(F)c1cc(-c2ccco2)nc(-n2nnc3ccccc32)n1	28µM*	15%	-17%	2%	2%	3%
Cc1ccc(S(=O)(=O)N2CCC(C(=O)NCCCn3ccnc3)CC2)cc1	16µM*	-5%	-4%	19%	-1%	1%
CC(NC(=O)C1=CC=CN2CCS(=O)(=O)N=C12)c1ccc(Cl)cc1Cl (centres undefined)	25µM*	-4%	1%	-6%	1%	-1%
Cc1cccc(NC(=O)COC(=O)Cc2cccs2)c1C	25µM*	-1%	8%	8%	1%	-3%
CC1(C)CC(=O)C([N+](=O)[O-])=C(NCCCC(=O)O)C1	14µM*	-4%	5%	-7%	-8%	4%
